# Laboratory results as given in the supplement of paper PMC11060735.
# Counter-ions that a name gives are not always drawn. In all, about 1,800 compounds went through this assay and about 50 (3%) showed activity. The full list was thinned out, with actives kept by preference. Values without a mark were called inactive.
# Test system: mouse p16Ink4a+/- lung fibroblasts (INKBRITE, bleomycin-injured)
# Assay: percentage of GFP+ (p16Ink4a+) fibroblasts among all cells in well; higher = less depletion of p16Ink4a+ cells, active = 20 or less
# Details: 1 µM; 3 days
row,Structure (SMILES),percentage of GFP+
1,COc1cc(OC)c(/C=C/S(=O)(=O)Cc2ccc(OC)c(NCC(=O)O)c2)c(OC)c1 [Rigosertib],27.9%
2,CO[C@H]1/C=C\C=C(/C)C(=O)NC2=CC(=O)/C(=N\CCN(C)C)C(=C2O)C[C@@H](C)C[C@H](OC)[C@H](O)[C@@H](C)/C=C(\C)[C@@H]1OC(N)=O [Alvespimycin],12.4% (active)
3,O=C(O)CCCc1c[nH]c2ccccc12 [3-Indolebutyric Acid],48.2%
4,CCN(Cc1ccncc1)C(=O)C(CO)c1ccccc1 (stereo not drawn) [Tropicamide],49.3%
5,C=C(c1ccc(C(=O)O)cc1)c1cc2c(cc1C)C(C)(C)CCC2(C)C [Bexarotene],46%
6,COc1cc(C(=O)NS(=O)(=O)c2ccccc2C)ccc1Cc1cn(C)c2ccc(NC(=O)OC3CCCC3)cc12 [Zafirlukast],47.1%
7,OCCn1cc(-c2cnc3nnn(Cc4ccc5ncccc5c4)c3n2)cn1,41.7%
8,C[C@H](Cn1cnc2c(N)ncnc21)OCP(=O)(O)O [Tenofovir],36.4%
9,CC(C)C[C@@H](C=O)NC(=O)[C@H](CC(C)C)NC(=O)[C@H](CC(C)C)NC(=O)OCc1ccccc1,7.69% (active)
10,CC(C)C[C@H](NC(=O)CNC(=O)c1cc(Cl)ccc1Cl)B(O)O [Ixazomib],4.65% (active)
11,CC(C)c1ccccc1Cc1cc(C(=O)Nc2ccc(S(=O)(=O)c3ccccc3C(C)(C)C)cc2)c(O)c(O)c1O,16.4% (active)
12,Nc1ccn([C@@H]2O[C@H](CO)[C@@H](O)[C@@H]2O)c(=O)n1 [Cytarabine],26.8%
13,O=C(c1ccc(OCCN2CCCCC2)cc1)c1c(-c2ccc(O)cc2)sc2cc(O)ccc12 [Raloxifene],16.8% (active)
14,CO/N=C(/C(=O)N[C@@H]1C(=O)N2C(C(=O)O)=C(CSC(=O)c3ccco3)CS[C@H]12)c1csc(N)n1 [Ceftiofur HCl],39.5%
15,C=CC/N=C1\C(=O)C=C2NC(=O)/C(C)=C/C=C\[C@H](OC)[C@@H](OC(N)=O)/C(C)=C/[C@H](C)[C@@H](O)[C@@H](OC)C[C@H](C)CC1=C2O [Tanespimycin],11.8% (active)
16,Clc1ccc(C2(c3ccc(-c4cn[nH]c4)cc3)CCNCC2)cc1,43.8%
17,COc1ccc(Cn2ccc3ccc(C(=O)NO)cc32)cc1,47.2%
18,CC(C)(C)c1cnc(CSc2cnc(NC(=O)C3CCNCC3)s2)o1,28.7%
19,O=C(O)c1ccccc1 [Benzoic Acid],44.8%
20,Cn1c(N2CCCCS2(=O)=O)nc(C(=O)NCc2ccc(F)cc2)c(O)c1=O,26.4%
21,CC(C)c1cc(-c2nnc(O)n2-c2ccc3c(ccn3C)c2)c(O)cc1O [Ganetespib],4.48% (active)
22,Cc1ccc(C(=O)Nc2ccc(CN3CCN(C)CC3)c(C(F)(F)F)c2)cc1C#Cc1cnc2[nH]ncc2c1 [Olverembatinib],17.2% (active)
23,Cn1cnc2c(F)c(Nc3ccc(Br)cc3F)c(C(=O)NOCCO)cc21,44.7%

row,Structure (SMILES),percentage of GFP+
1,COC(=O)[C@]12CCC(C)(C)C[C@@H]1[C@@H]1C(=O)C=C3[C@]4(C)C=C(C#N)C(=O)C(C)(C)[C@@H]4CC[C@@]3(C)[C@]1(C)CC2 [Bardoxolone Methyl],5.23% (active)
2,COc1c(C)c(C(=O)c2ccc(N)c(C(=O)O)c2)n2ccccc12,39%
3,CC/C(=C(\c1ccccc1)c1ccc(OCCN(C)C)cc1)c1ccccc1 [Tamoxifen],34.9%
4,Cc1nn(-c2ccccc2)c(C)c1/C=N/N1CCN(Cc2ccccc2)CC1,48.6%
5,Cc1cc(Nc2cc(CN3CCOCC3)c3nc(C)c(Cc4ccc(Cl)cc4F)n3n2)[nH]n1,43.7%
6,COC(=O)[C@H](Cc1ccccc1)NC(=O)[C@@H](N)CC(=O)O [Aspartame],44.2%
7,CS(=O)(=O)N1CCN(Cc2cc3nc(-c4cccc5[nH]ncc45)nc(N4CCOCC4)c3s2)CC1,36.8%
8,COc1ccc(S(=O)(=O)Nc2cccnc2Nc2ccc(O)cc2)cc1,23%
9,CN(Cc1ccc(C(C)(C)C)cc1)Cc1cccc2ccccc12 [Butenafine],51.2%
10,Nc1nc(Cl)nc2c1ncn2[C@@H]1O[C@H](CO)[C@@H](O)[C@@H]1F [Clofarabine],35.5%
11,CNC(=O)c1cc(Oc2ccc(NC(=O)Nc3cc(C(C)(C)C)nn3-c3ccc4ncccc4c3)c(F)c2)ccn1 [Rebastinib],39.9%
12,O=C(/C=C/c1ccc(CN(CCO)CCc2c[nH]c3ccccc23)cc1)NO [Dacinostat],4.88% (active)
13,COc1cc2nc(N3CCN(C(=O)C4COc5ccccc5O4)CC3)nc(N)c2cc1OC (centres undefined) [Doxazosin],44.1%
14,CC(=O)Nc1ccc(C(=O)Nc2ccccc2N)cc1 [Tacedinaline],34.9%
15,CN1c2cc(O)c(N=NC(N)=O)cc2CC1S(=O)(=O)O (centres undefined) [Carbazochrome sodium sulfonate],43%
16,CC(C)OC(=O)C(C)(C)Oc1ccc(C(=O)c2ccc(Cl)cc2)cc1 [Fenofibrate],45.5%
17,O=C(O)c1cc(N=Nc2ccc(O)c(C(=O)O)c2)ccc1O [Olsalazine],43.3%
18,CN(C)CCN(Cc1ccccc1)c1ccccn1 [Tripelennamine],45.6%
19,C=CC(=O)Nc1cccc(Sc2nc(Nc3ccc(N4CCN(C)CC4)cc3)ncc2Cl)c1,46.3%
20,Nc1ccn([C@@H]2O[C@H](CO)[C@@H](O)[C@H]2O)c(=O)n1 [Cytidine],48.9%
21,CC#C[C@]1(O)CC[C@H]2[C@@H]3CCC4=CC(=O)CCC4=C3[C@@H](c3ccc(N(C)C)cc3)C[C@@]21C [Mifepristone],46.9%
22,CC(/C=C/C(=O)NO)=C\[C@@H](C)C(=O)c1ccc(N(C)C)cc1 [Trichostatin A],10.8% (active)
23,COC1=C2C[C@@H](C)C[C@H](OC)[C@H](O)[C@@H](C)/C=C(\C)[C@H](OC(N)=O)[C@@H](OC)/C=C/C=C(\C)C(=O)/N=C(/C=C1O)C2=O [Geldanamycin],13.5% (active)

row,Structure (SMILES),percentage of GFP+
1,O=C(O)COCCN1CCN(C(c2ccccc2)c2ccc(Cl)cc2)CC1 (centres undefined) [Cetirizine],46.1%
2,C[C@@H](Oc1cc(-n2cnc3ccc(CN4CCN(C)CC4)cc32)sc1C(N)=O)c1ccccc1C(F)(F)F,27.8%
3,CCNC1=N[C@@H]2[C@@H](O)[C@H](O)[C@@H](CO)O[C@@H]2S1 [Thiamet G],56.9%
4,CCCCCCCCCC(=O)N[C@@H](Cc1c[nH]c2ccccc12)C(=O)N[C@H](CC(N)=O)C(=O)N[C@@H](CC(=O)O)C(=O)N[C@@H]1C(=O)NCC(=O)N[C@H](CCCN)C(=O)N[C@@H](CC(=O)O)C(=O)N[C@@H](C)C(=O)N[C@@H](CC(=O)O)C(=O)NCC(=O)N[C@H](CO)C(=O)N[C@@H]([C@@H](C)CC(=O)O)C(=O)N[C@@H](CC(=O)c2ccccc2N)C(=O)O[C@@H]1C [Daptomycin],37.2%
5,CCCCc1nc2cc(/C=C/C(=O)NO)ccc2n1CCN(CC)CC [Pracinostat],24.8%
6,COc1ccc(-c2ccc3ncc4c(c3c2)n(-c2ccc(N3CCNCC3)c(C(F)(F)F)c2)c(=O)n4C)cn1,10.6% (active)
7,O=C(O)CCNC(=O)c1ccccc1 [Betamipron],46%
8,"CC(C)c1nc(N(C)S(C)(=O)=O)nc(-c2ccc(F)cc2)c1/C=C/[C@@H](O)C[C@@H](O)CC(=O)O [Rosuvastatin, Rosuvastatin Calcium]",41.7%
9,COc1ccc2cccc(CCNC(C)=O)c2c1 [Agomelatine],39.1%
10,Clc1cccc(Cl)c1NC1=NCCN1 [Clonidine],51.5%
11,COc1cccc2c1C(=O)c1c(O)c3c(c(O)c1C2=O)C[C@@](O)(C(=O)CO)C[C@@H]3O[C@H]1C[C@H](N)[C@H](O)[C@H](C)O1 [Doxorubicin],25.2%
12,COc1ccc(NS(=O)(=O)c2sc3ccc(Cl)cc3c2C)cc1N1CCNCC1,59.1%
13,CC(C)Cc1ccc(C(C)C(=O)O)cc1 (racemic),48.8%
14,Cc1cccc(C)c1OCC(C)N (stereo not drawn) [Mexiletine],46%
15,CC[C@@H](C)Nc1cc(C(=O)NC2CC3CCC(C2)N3c2ccc(C(=O)C3CC3)cn2)c(C)cc1C(N)=O (some centres undefined),5.49% (active)
16,O=C(O)c1cc(-c2ccccc2)nc2ccccc12 [Cinchophen],46.7%
17,COc1ccc2c(c1)c(C1=C(c3c[nH]c4ccccc34)C(=O)NC1=O)cn2CCCN(C)C,60.7%
18,COc1ccccc1N1CCN(CCN2C(=O)CC3(CCCC3)CC2=O)CC1 [Bmy 7378 Dihydrochloride],43.4%
19,CCC(CC)CC1(C(=O)Nc2ccccc2SC(=O)C(C)C)CCCCC1 [Dalcetrapib],37.6%
20,CCCCN(Cc1ccc(C(=O)NO)cc1)C(=O)Nc1ccccc1 [Nexturastat A],47.5%
21,OCC(O)CN1CCN(c2ccccc2)CC1 (centres undefined) [Dropropizine],51.5%
22,C[C@@]1(c2cc(-c3cncnc3)c(F)cc2F)CCSC(N)=N1,36.4%
23,CCOc1nc2cccc(C(=O)OC(C)OC(=O)OC3CCCCC3)c2n1Cc1ccc(-c2ccccc2-c2nn[nH]n2)cc1 (stereo not drawn) [Candesartan Cilextil],44.8%
